Records with an inconclusive call do not appear. Calls of active or inactive are those of the source. The call rests on the fitted dose curve; in most records, active means well fitted curve in either direction with a large enough effect (not every such curve was filed as active); inconclusive means small, poorly fitted or top-dose-only effect, or another doubt; inactive means flat fitted curve, though single readings scatter. Starred links: 1 amine or outer side, 2 acyl side, 3 side chain; linkers in the order of their positions; H or OH if unused. Positions of bridges follow the written chain, without caps; N, C: chain ends. Non-standard residues stand in square brackets, D forms with d. Residues, ends and D or L forms follow the SMILES beside them. *: point of attachment. X1 = NC1=N[C@@H](O)C[C@@H]([C@@H](N[*:1])C(=O)[*:2])N1; ΔAla(Z-3-ureido) = NC(=O)N/C=C(\N)C(=O)O; β3hOrn = NCCC[C@H](N)CC(=O)*; Dap = NC[C@H](N)C(=O)O

This experiment in a line: Stat Signaling Pathway (AID 446).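 Further: ME-180 cervical cancer cells given 40 pM IL-6 alongside compound.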 Conditions: ME-180 (cervical carcinoma) SIE beta-lactamase reporter, IL-6 stimulated, 5 h; series mostly up to 17.2 µM. How it is done:
NCGC Assay Overview: The IL-6/STAT signaling pathway was assayed in ME-180 cervical carcinoma cells by a beta-lactamase reporter gene controlled by a STAT Inducible Element (SIE). This reporter is induced by IL-6 at 40 pM AC50 and inhibited by the pan JAK inhibitor, 2-(1,1-Dimethylethyl)-9-fluoro-3,6-dihydro-7H-benz[h]-imidaz[4,5-f]isoquinolin-7-one, at approximately 10 nM AC50. Plated cells were incubated overnight and on the following day, stimulated with 40 pM IL-6 for 5 hrs. The assay was screened at the AC50 of IL-6 activation to identify both inhibitors and activators of IL-6/STAT signaling.
NCGC Assay Protocol Summary: Cells were trypsinized, washed in assay medium (AM, OPTI MEM with 0.5% fetal bovine serum, 0.1 mM nonessential amino acids, 1 mM sodium pyruvate, 10mM HEPES pH 7.3, 100U/ml penicillin, and 100 ug/ml streptomycin) and suspended at 6 x 10e5/ml in AM. Approximately […] cells in 5 uL/well was dispensed into 1536 well plates and the cells were incubated overnight at 37 C. 23 nL of compound were delivered by a pin tool and 1 uL of IL-6 (40 pM final concentration in AM) was added. After centrifugation at 1000 rpm for less than a minute, plates were incubated at 37C for 5 hrs. One uL of detector mix (LiveBLAzerTM, Invitrogen) was added, the plates incubated at room temperature for 2.5 hrs, and fluorescence intensity at 460 and 530 nm emission was measured at 405 nm excitation by an Envision (Perkin Elmer) or Safire II (Tecan). Data were normalized by GeneData to the controls for AC90 stimulation (300 pM IL-6) and to AC90 inhibition (125 nM Jak inhibitor, 40 pM IL-6 in AM).
As to `CN1CCC2(CC1)CCN(C(=O)c1ccncc1)CC2`, the call was inactive.
On to `O=C1O[C@H](CN2CCOCC2)CN1/N=C\c1ccc([N+](=O)[O-])o1`, for which the compound was classed as inactive.
As for `COCCOC(=O)C1=C(C)NC(C)=C(C(=O)OC(C)C)[C@H]1c1cccc([N+](=O)[O-])c1`, the call was inactive.
For the compound `CC(=O)OCC(=O)[C@@]1(O)CC[C@@H]2[C@H]3CCC4=CC(=O)C=C[C@]4(C)[C@]3(F)[C@@H](O)C[C@@]21C`, the outcome was inactive.
For the compound `CC(C)CC(=O)N[C@H](C(=O)N[C@H](C(=O)N[C@@H](CC(C)C)[C@H](O)CC(=O)N[C@@H](C)C(=O)N[C@@H](CC(C)C)[C@H](O)CC(=O)O)C(C)C)C(C)C`, the compound was called inactive.
For the compound `NS(=O)(=O)c1cc2c(cc1Cl)N[C@@H](CC1CCCC1)NS2(=O)=O`, the call was inactive.
The value for `CC[C@@H]1OC(=O)[C@H](C)[C@H](O[C@@H]2C[C@](C)(OC)[C@H](O)[C@H](C)O2)[C@H](C)[C@H](O[C@@H]2O[C@@H](C)C[C@@H](N(C)C)[C@@H]2O)[C@](C)(O)C[C@H](C)C(=O)[C@H](C)[C@H](O)[C@]1(C)O` was “inactive”; that for `NCCC[C@H](N)CC(=O)N[C@H]1CNC(=O)[C@@H]([C@@H]2C[C@H](O)N=C(N)N2)NC(=O)/C(=C/NC(N)=O)NC(=O)[C@@H](CO)NC(=O)[C@@H](CO)NC1=O` (β3hOrn-[Dap][dS][dS][ΔAla(Z-3-ureido)][X1]; lactam 1-C) was “inactive”.
Regarding `CCC[C@@H]1O[C@@H]2C[C@@H]3[C@H]4CCC5=CC(=O)C=C[C@@]5(C)[C@H]4[C@H](O)C[C@@]3(C)[C@@]2(C(=O)CO)O1`, the compound was called inactive.
In the case of `Nc1c2ccccc2nc2c(O)cccc12` it was “inactive”; in that of `CN[C@H]1[C@H](O)[C@@H](O[C@@H]2[C@H](O)[C@@H](O[C@H]3OC(CN)=CC[C@H]3N)[C@@H](N)C[C@H]2N)OC[C@@]1(C)O`, “inactive”; in that of `O=C(O)[C@@H]1CCCNC1`, “inactive”.
Turning to `C#C[C@@]1(O)CC[C@@H]2[C@@H]3CCC4=CC(=O)CC[C@@H]4[C@H]3CC[C@]21C`, the call was inactive.
For the compound `CC(C)(N=NC(C)(C)C(=N)N)C(=N)N`, the call was inactive.
As for `CC1=CC(=O)C2=C(C)CC[C@@H]3[C@@H](OC(=O)[C@H]3C)[C@H]12`, the outcome was inactive.
In the case of `N#Cc1cccc(-c2cncnc2-n2ccnc2)c1`, the compound was classed as inactive.
With `C[C@@H]1C[C@H](OC(=O)c2ccccc2O)CC(C)(C)C1`, the call was inactive.
Take `CC1=C(C(=O)O)N2C(=O)[C@@H](NC(=O)[C@@H](N)c3ccc(O)cc3)[C@@H]2SC1`: the call was inactive.
For `COc1cc2nc(N3CCN(C(=O)[C@@H]4COc5ccccc5O4)CC3)nc(N)c2cc1OC`, the call was inactive.
`C[N+]12CCC(CC1)[C@@H](OC(=O)C(O)(c1ccccc1)c1ccccc1)C2`: the compound was classed as inactive.
With `CO[C@H]1[C@@H](OC(N)=O)[C@H](O)[C@@H](Oc2ccc3c(O)c(NC(=O)c4ccc(O)c(CC=C(C)C)c4)c(=O)oc3c2C)OC1(C)C`, the call was inactive.
For `O=C(O)[C@@H](O)[C@@H](O)[C@@H](O[C@H]1O[C@@H](CO)[C@@H](O)[C@@H](O)[C@@H]1O)[C@@H](O)CO`, the result was inactive.
As for `CC[C@H](C)C(=O)O[C@@H]1C[C@H](C)C=C2C=C[C@H](C)[C@@H](CC[C@H]3C[C@@H](O)CC(=O)O3)[C@H]21`, the compound was classed as inactive.
Regarding `CO/N=C(\C(=O)N[C@@H]1C(=O)N2C(C(=O)O)=C(COC(N)=O)CS[C@@H]12)c1ccco1`, the result was inactive.
As to `CC[C@H](CC[C@H](C)[C@@H]1CC[C@@H]2[C@H]3CC=C4C[C@@H](O)CC[C@]4(C)[C@H]3CC[C@]21C)C(C)C`, the compound was classed as inactive.
Turning to `C[C@H](CCC(=O)O)[C@H]1CC[C@@H]2[C@@H]3[C@@H](O)C[C@H]4C[C@@H](O)CC[C@@]4(C)[C@H]3CC[C@@]21C`, the compound was called inactive.
For `Nc1ccn([C@@H]2CC[C@H](CO)O2)c(=O)n1`, the compound was classed as inactive.
Take `CC(C)(CS)C(=O)N1CCC[C@H]1C(=O)O`: the result was inactive.
Turning to `NCc1ccccc1CC(=O)N[C@@H]1C(=O)N2C(C(=O)O)=C(CSc3nnnn3CC(=O)O)CS[C@@H]12`, the call was inactive.
Regarding `NC[C@@H]1O[C@H](O[C@H]2[C@H](O)[C@H](O[C@@H]3O[C@H](CO)[C@@H](O)[C@H](N)[C@@H]3O)[C@@H](N)C[C@H]2N)[C@@H](O)[C@H](O)[C@@H]1O`, the call was inactive.
For the compound `CO[C@@H]1C=CO[C@]2(C)Oc3c(C)c(O)c4c(O)c(c(C=NN5CCN(C)CC5)c(O)c4c3C2=O)NC(=O)C(C)=CC=C[C@H](C)[C@H](O)[C@H](C)[C@H](O)[C@H](C)[C@H](OC(C)=O)[C@H]1C`, the compound was called inactive.
For `CC(C)(C)NC[C@H](O)COc1cccc2c1C[C@@H](O)[C@@H](O)C2`, the compound was classed as inactive.
For `C[C@@H]1C[C@@H]2[C@H]3CCC4=CC(=O)C=C[C@]4(C)[C@]3(F)[C@@H](O)C[C@]2(C)[C@@]1(O)C(=O)CO`, the compound was called inactive.
`OC[C@@H](O)CN1CCN(c2ccccc2)CC1`: the call was inactive.
In the case of `N[C@H](Cc1cc(I)c(Oc2ccc(O)c(I)c2)c(I)c1)C(=O)O` it was “inactive”.
In the case of `CN=C(NC#N)NCCSC[C@H]1N=CN=C1C` it was “inactive”.
In the case of `O=C(O)[C@@H]1CCCN1` it was “inactive”; in that of `CO[C@]1(NC(=O)[C@H](C(=O)O)c2ccc(O)cc2)C(=O)N2C(C(=O)O)=C(CSc3nnnn3C)CO[C@H]21`, “inactive”.
On to `CCc1c(C)[nH]c2c1C(=O)[C@H](CN1CCOCC1)CC2`, for which the compound was called inactive.
The value for `FC(F)(F)c1ccccc1-c1ccc2ncnc(NC3CCNCC3)c2c1` was “inactive”.

For the origin of these results see PubChem BioAssay (NCATS).
